The values below come from PubChem BioAssay (NCATS).

“And” between values parts separate entries of the source, which are not always exact repeats. Equal entries are not always repeated. A number with no mark means an inactive call. Records with an inconclusive call do not appear. The source made the active and inactive calls. Unless noted, the call rests on the fitted dose curve; in most records, active means well fitted curve in the direction sought with a large enough effect; inconclusive means small, poorly fitted or top-dose-only effect, or another doubt; inactive means no such curve, though single readings can be large; an effect the other way counts as inactive or inconclusive.

The nature of assay [1]: qHTS for differential inhibitors of proliferation of Plasmodium falciparum line D10 (AID 1877).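 Further: potency means the concentration at half of the fitted maximal effect; parasites grown with compound for 72 h before DNA staining.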
A short description of assay [2]: qHTS for differential inhibitors of proliferation of Plasmodium falciparum line Dd2 (AID 1882). Further: potency means the concentration at half of the fitted maximal effect; nearly all actives have a fitted effect of over 65% in size. The following applies: Potency: Plasmodium falciparum Dd2 proliferation inhibition. A digest of the protocol: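 SYBR Green I DNA fluorescence read-out, ex 485/em 535 nm. Signals were normalized to 0.29 uM artemisinin and DMSO wells, then corrected using vehicle-only plates flanking each stack. Parasite growth ran 72 h in erythrocytes before lysis.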

The nature of assay [3]: qHTS for differential inhibitors of proliferation of Plasmodium falciparum line W2 (AID 1883).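 Further: potency means the concentration at half of the fitted maximal effect; parasites grown with compound for 72 h before lysis and staining.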 The following applies: Potency: Plasmodium falciparum W2 proliferation inhibition.
A short description of assay [4]: qHTS for differential inhibitors of proliferation of Plasmodium falciparum line HB3 (AID 1886).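 Further: potency means the concentration at half of the fitted maximal effect; parasites grown with compound for 72 h before SYBR Green readout.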 The note with it: Potency: Plasmodium falciparum HB3 proliferation inhibition.
Assay [5] concerns the target ATP-dependent DNA helicase Q1 (Homo sapiens) (UniProt P46063). Put plainly: qHTS Validation Assay for Inhibitors of RecQ-Like Dna Helicase 1 (RECQ1) (AID 2353). A digest of the protocol:
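50 nM RECQ1T1 preincubated 15 min with compound in Tris pH 8.0 buffer with MgCl2, DTT, Tween-20 and 2.5 ug/ml poly(dI-dC); started with 200 nM TAMRA/BHQ-2 forked duplex and 2 mM ATP. Unwinding read as fluorescence (525/598 nm), two reads 2 h apart.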

The nature of assay [6]: Cytometric Cell-Based qHTS for Inhibitors of the mTORC1 Signaling Pathway in MEF (Tsc2-/-, p53-/-) Cells (AID 2660).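 Further: Tsc2 and p53 null MEFs carrying empty vector with compound for 24 h; percent of cells above a phospho-rpS6 to PI ratio cutoff in each well.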 A digest of the protocol:
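Readout: Alexa-488 phospho-rpS6 (Ser235/236) intensity divided by PI intensity, thresholded against 7.5 nM rapamycin wells and reported as % positive cells. PI cell count served as the viability measure. Compound exposure was 24 hrs at 37 degree Celsius.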

Assay [7] is described as follows: High Content Imaging Cell-Based qHTS for Inhibitors of the mTORC1 Signaling Pathway in MEF (Tsc2-/-, p53-/-) Cells (AID 2666).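 Further: percent of cells scored positive for phospho-rpS6 Ser235/236 immunostaining by imaging.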 The following applies: at 38.3 µM (top of the series). A digest of the protocol: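 Cells were plated, dosed with compound after 24 hrs, and incubated another 24 hrs at 37 degree Celsius. Fixed cells were immunostained for phospho-rpS6 Ser235/236 and counterstained, and the normalized signal was scored as % active cells against rapamycin and DMSO controls.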

A short description of assay [8]: High Content Imaging Cell-Based qHTS for Inhibitors of the mTORC1 Signaling Pathway in MEF Cells (AID 2667).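 Further: Tsc2-/- p53-/- MEFs stably re-expressing wild-type Tsc2 exposed 24 h.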 A digest of the protocol:
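Immunofluorescence for rpS6 phosphorylation in MEFs of Tsc2-/-, p53-/- background rescued with WT Tsc2. Compound exposure lasted 24 hrs. Inhibition was scored against rapamycin-treated control wells.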

The target in assay [9] is Ubiquitin carboxyl-terminal hydrolase 2 (Homo sapiens) (UniProt O75604). Put plainly: qHTS Validation Assay for Inhibitors of Ubiquitin-specific Protease USP2a Using CHOP2 as the Reporter (AID 463106). A digest of the protocol: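 10nM USP2 core + cpd, 30min RT; add 25nM Ub-CHOP2/25nM substrate; 60min RT; FI 485/531nm. Buffer Tris pH 8.0, CaCl2, BME, CHAPS. Norm. to NEM = 100% inhibition; time-zero read flags fluorescent artifacts.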

The target in assay [10] is DNA polymerase III PolC-type (Bacillus subtilis (strain 168)) (UniProt P13267). Description: qHTS Validation Assay for the Inhibitors of DNA Replication in Gram-Positive Bacteria (AID 485295).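 Further: PicoGreen fluorescence of double-stranded DNA made on primed circular M13 template.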 A digest of the protocol: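 Reconstituted B. subtilis holoenzyme (Pol III, beta clamp, SSB, primase) was preincubated with compound at room temperature, then given single-stranded circular M13Gori plus dNTPs and NTPs. EDTA-containing PicoGreen stopped the reaction, and dsDNA product was read by fluorescence.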

The target in assay [11] is Tumor susceptibility gene 101 protein (Homo sapiens) (UniProt Q99816). Put plainly: qHTS Validation Assay for Iinhibitors of HIV-1 Budding by Blocking the Interaction of PTAP/TSG101 (AID 485342; calls by dose curve). A digest of the protocol: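 Tsg101 binding domain (10 uM final) in pH 7.5 HEPES/NaCl/Tween 20/EDTA/TCEP buffer was mixed with pin-transferred compounds, then FITC-labeled PTAP peptide (50 nM final) was added; after 20 min at r.t., fluorescence polarization was read.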

Assay [12] concerns the target Beta-2 adrenergic receptor (Homo sapiens) (UniProt P07550). Description: qHTS validation assay of beta-arrestin-biased ligands of beta2-adrenergic receptor (AID 485366). A digest of the protocol: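 Tango cells (recombinant beta2-AR with recombinant beta-arrestin; recruitment releases tTA driving luciferase) were treated with compounds titrated up to 46 microM for 18 hr at 37 degrees C. Luminescence gave %Activity, and concentration-response curves were curve-classified.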

In assay [13] the target is ATP-dependent 6-phosphofructokinase (Trypanosoma brucei brucei) (UniProt O15648). Put plainly: qHTS Validation Assay to Find Inhibitors of T. brucei phosphofructokinase (AID 485368). A digest of the protocol: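 Compounds (up to 57 uM, titration series) were pinned into substrate buffer, then 1.25 nM PFK added; after 45 min at room temperature, ADP product was quantified by ADP-Glo luminescence and concentration-response curves fitted.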

Assay [14] can be described thus: Quantitative high throughput screen for delayed death inhibitors of the malarial parasite plastid, 96 hour incubation (AID 488745). Further: potency means the concentration at half of the fitted maximal effect; nearly all actives have a fitted effect of over 70% in size. A digest of the protocol: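 P. falciparum carrying an integrated firefly luciferase reporter, grown in erythrocytes (2% hematocrit, 0.1% parasitemia final) in RPMI 1640/0.5% Albumax, was exposed to compound for 96 h (two generations) at 37 C, 5% CO2. Luminescence decrease indicated growth inhibition.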

Assay [15] deals with Thioredoxin reductase 1, cytoplasmic (Rattus norvegicus) (UniProt O89049). Put plainly: qHTS Assay for Substrates of Mammalian Selenoprotein Thioredoxin Reductase 1 (TrxR1) (AID 488772).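 Further: NADPH fluorescence in the first read after selenite addition and not the 8 min delta; a drop in NADPH fluorescence below the no-compound background marks a TrxR1 substrate.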 A digest of the protocol: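 Quantitative HTS in Tris-HCl buffer at pH 7.5 with EDTA and Tween-20, using rat TrxR1, 400 uM NADPH and 400 uM selenite (final). A fall in initial NADPH fluorescence relative to background marked substrate behaviour.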

The target is the same in assay [16]. Description: qHTS Assay for Inhibitors of Mammalian Selenoprotein Thioredoxin Reductase 1 (TrxR1) (AID 488773).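 Further: drop in NADPH fluorescence over an 8 min run after selenite addition; nearly all actives have a fitted effect of over 40% in size.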 The note with it: Potency: inhibition. A digest of the protocol: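 Steps: enzyme (90 nM) plus NADPH (400 uM final), 5 min at ~22 deg C; compound added, 15 min; selenite (400 uM final) added; fluorescence followed for 8 min. Concentration-response curves derived from the normalized delta values.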

Assay [17] deals with M-phase phosphoprotein 8 (Homo sapiens) (UniProt Q99549). Description: qHTS Validation Assay for Inhibitors for MPP8 Chromodomain Interactions with Methylated Histone Tails (AID 488949). Further: potency means the concentration at half of the fitted maximal effect; nearly all actives have a fitted effect of over 55% in size. A digest of the protocol:
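MPP8 (50 nM) was preincubated with biotinylated H3(1-18)K9me3 peptide (50 nM) in PBS pH 7.4, 0.01% Tween-20 for 30 min at room temperature, then with compounds for 30 min; binding was detected by AlphaScreen.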

Assay [18] has as its target Chromobox protein homolog 1 (Homo sapiens) (UniProt P83916). Description: qHTS Validation Assay for Inhibitors of HP1-beta Chromodomain Interactions with Methylated Histone Tails (AID 488953). Further: potency means the concentration at half of the fitted maximal effect; nearly all actives have a fitted effect of over 50% in size. A digest of the protocol:
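HP1-beta (50 nM) was preincubated 30 min at room temperature with biotinylated H3(1-18)K9me3 peptide (50 nM) in PBS pH 7.4, 0.01% Tween-20, then with compounds 30 min. AlphaScreen signal was read after streptavidin donor/nickel chelate acceptor beads (10 ug/mL final).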

Assay [19] addresses Thyrotropin receptor (Homo sapiens) (UniProt P16473). Description: qHTS Assay for Antagonists of the Thyroid Stimulating Hormone Receptor (AID 488980). A digest of the protocol: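 HEK293 cells transfected with human TSHR, suspended in HEPES-buffered HBSS with 70 uM RO 20-1724, were treated with compounds plus TSH at EC80 (4 nM final). cAMP was measured by competitive HTRF (cryptate anti-cAMP antibody, cAMP-d2 acceptor).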

Assay [20] addresses D(1A) dopamine receptor (Homo sapiens) (UniProt P21728). Put plainly: HTS Assay for Allosteric Agonists of the Human D1 Dopamine Receptor: Primary Screen for Agonists (AID 488981). A digest of the protocol:
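Calcium flux in an inducible, force-coupled HEK293 Trex D1 line (overnight at 30 C): agonist mode is the 180 s kinetic read after compound; potentiator mode is the following 180 s read after dopamine at EC20.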

Sequence of M-phase phosphoprotein 8 (Homo sapiens) (Q99549 whole entry, looked up): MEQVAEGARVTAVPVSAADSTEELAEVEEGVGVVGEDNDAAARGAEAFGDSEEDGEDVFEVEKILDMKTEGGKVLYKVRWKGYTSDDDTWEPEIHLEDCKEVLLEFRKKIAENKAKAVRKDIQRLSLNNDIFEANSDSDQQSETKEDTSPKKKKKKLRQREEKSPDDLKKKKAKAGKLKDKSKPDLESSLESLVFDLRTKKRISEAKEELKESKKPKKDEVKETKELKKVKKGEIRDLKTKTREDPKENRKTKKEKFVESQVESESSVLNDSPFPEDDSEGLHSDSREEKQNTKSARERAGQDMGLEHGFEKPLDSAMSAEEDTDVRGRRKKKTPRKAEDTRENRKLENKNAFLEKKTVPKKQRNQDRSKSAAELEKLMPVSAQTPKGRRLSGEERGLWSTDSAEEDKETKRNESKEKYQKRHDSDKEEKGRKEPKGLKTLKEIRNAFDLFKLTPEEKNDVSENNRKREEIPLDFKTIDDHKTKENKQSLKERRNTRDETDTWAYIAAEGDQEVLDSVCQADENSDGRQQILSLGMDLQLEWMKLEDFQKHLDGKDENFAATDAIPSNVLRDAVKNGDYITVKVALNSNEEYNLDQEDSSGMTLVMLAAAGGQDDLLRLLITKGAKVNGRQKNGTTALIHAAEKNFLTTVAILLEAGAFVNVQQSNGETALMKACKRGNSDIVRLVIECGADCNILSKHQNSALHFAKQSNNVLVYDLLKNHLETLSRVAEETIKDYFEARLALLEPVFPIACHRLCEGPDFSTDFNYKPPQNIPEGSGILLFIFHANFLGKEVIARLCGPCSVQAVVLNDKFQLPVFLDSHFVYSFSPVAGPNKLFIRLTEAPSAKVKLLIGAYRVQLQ
Sequence of Thioredoxin reductase 1, cytoplasmic (Rattus norvegicus) (O89049 whole entry, looked up): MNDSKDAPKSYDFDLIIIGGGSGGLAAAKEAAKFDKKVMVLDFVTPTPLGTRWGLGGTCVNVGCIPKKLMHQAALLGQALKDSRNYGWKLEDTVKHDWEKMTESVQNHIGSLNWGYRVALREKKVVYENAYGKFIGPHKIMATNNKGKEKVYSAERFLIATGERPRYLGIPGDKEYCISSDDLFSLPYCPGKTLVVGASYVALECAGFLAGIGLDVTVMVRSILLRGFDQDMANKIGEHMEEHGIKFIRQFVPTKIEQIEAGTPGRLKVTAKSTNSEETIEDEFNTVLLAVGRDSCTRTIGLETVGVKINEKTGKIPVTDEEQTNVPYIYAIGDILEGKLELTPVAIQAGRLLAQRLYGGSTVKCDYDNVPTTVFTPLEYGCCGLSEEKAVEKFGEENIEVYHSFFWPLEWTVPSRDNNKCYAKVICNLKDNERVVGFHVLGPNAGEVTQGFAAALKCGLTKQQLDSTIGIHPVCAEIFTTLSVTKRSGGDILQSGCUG
Sequence of ATP-dependent DNA helicase Q1 (Homo sapiens) (P46063 whole entry, looked up): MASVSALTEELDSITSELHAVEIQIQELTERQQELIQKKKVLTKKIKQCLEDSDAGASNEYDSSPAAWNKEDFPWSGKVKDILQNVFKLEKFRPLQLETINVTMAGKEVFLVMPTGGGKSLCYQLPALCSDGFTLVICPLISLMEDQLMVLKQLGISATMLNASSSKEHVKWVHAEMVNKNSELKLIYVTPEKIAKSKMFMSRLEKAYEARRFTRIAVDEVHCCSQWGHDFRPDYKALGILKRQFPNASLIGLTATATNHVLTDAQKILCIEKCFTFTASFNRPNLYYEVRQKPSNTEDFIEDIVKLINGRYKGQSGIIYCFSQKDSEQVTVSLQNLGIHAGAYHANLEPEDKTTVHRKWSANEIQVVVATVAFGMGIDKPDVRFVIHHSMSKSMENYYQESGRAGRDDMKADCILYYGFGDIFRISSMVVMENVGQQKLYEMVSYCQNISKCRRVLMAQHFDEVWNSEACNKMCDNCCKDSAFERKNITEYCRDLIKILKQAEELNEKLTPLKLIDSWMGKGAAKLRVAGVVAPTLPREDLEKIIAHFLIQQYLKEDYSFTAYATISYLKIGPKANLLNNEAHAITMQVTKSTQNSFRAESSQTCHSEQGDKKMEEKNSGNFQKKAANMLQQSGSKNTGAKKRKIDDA
Sequence of Beta-2 adrenergic receptor (Homo sapiens) (P07550 whole entry, looked up): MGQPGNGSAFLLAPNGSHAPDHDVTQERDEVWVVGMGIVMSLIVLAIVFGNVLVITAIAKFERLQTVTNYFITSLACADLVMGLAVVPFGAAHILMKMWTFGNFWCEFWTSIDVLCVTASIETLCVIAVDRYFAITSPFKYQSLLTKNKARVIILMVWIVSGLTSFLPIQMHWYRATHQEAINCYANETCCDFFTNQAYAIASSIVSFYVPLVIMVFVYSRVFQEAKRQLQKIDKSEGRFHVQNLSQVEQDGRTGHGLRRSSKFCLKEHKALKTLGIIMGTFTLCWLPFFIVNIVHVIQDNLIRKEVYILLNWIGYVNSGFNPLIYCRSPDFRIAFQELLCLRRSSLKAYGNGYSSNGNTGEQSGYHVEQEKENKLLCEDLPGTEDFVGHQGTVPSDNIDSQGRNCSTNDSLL
Sequence of Thyrotropin receptor (Homo sapiens) (P16473 whole entry, looked up): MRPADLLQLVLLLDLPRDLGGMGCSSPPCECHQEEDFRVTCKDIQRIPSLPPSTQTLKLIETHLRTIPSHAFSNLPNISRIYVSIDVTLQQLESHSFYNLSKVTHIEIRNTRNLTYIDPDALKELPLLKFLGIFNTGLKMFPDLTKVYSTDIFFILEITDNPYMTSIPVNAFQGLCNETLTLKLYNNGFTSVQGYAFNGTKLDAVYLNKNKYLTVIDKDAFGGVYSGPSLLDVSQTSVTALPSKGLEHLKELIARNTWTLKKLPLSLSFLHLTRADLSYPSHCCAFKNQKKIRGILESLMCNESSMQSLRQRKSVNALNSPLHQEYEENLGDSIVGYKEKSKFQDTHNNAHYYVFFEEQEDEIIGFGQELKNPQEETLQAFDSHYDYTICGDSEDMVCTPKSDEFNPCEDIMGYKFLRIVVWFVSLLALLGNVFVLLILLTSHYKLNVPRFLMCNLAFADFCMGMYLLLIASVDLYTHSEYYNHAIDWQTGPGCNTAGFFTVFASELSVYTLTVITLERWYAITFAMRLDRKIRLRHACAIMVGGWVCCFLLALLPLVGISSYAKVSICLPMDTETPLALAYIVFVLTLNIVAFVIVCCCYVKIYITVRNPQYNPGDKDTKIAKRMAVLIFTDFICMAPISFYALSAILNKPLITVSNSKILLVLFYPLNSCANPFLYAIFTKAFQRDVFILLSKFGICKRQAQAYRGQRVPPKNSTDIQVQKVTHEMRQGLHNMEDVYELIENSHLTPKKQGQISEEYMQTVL
Sequence of ATP-dependent 6-phosphofructokinase (Trypanosoma brucei brucei) (O15648 whole entry, looked up): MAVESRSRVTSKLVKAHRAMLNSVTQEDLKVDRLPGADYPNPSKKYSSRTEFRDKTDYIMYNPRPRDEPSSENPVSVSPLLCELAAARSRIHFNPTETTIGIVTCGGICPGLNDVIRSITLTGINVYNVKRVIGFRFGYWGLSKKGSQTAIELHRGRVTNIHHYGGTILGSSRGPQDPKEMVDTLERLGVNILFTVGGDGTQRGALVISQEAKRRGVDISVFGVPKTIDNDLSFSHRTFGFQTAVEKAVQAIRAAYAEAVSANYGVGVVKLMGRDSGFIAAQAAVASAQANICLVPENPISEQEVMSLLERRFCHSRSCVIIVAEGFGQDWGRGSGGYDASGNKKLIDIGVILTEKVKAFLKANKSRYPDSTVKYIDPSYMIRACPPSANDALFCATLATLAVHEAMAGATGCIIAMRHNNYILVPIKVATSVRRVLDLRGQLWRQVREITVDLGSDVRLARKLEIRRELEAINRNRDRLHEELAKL
Sequence of D(1A) dopamine receptor (Homo sapiens) (P21728 whole entry, looked up): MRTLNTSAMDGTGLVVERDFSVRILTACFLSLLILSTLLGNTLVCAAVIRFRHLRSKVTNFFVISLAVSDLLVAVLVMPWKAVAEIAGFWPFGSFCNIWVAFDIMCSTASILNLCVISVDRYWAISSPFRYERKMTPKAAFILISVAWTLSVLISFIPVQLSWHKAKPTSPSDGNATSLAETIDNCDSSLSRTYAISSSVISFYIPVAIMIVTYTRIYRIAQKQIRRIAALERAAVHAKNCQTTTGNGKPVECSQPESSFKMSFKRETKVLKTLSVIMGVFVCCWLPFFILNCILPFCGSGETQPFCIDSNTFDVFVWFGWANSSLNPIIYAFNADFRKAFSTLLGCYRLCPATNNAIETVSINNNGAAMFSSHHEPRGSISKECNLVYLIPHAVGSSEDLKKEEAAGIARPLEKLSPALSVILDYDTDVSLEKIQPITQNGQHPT
Sequence of Ubiquitin carboxyl-terminal hydrolase 2 (Homo sapiens) (O75604 whole entry, looked up): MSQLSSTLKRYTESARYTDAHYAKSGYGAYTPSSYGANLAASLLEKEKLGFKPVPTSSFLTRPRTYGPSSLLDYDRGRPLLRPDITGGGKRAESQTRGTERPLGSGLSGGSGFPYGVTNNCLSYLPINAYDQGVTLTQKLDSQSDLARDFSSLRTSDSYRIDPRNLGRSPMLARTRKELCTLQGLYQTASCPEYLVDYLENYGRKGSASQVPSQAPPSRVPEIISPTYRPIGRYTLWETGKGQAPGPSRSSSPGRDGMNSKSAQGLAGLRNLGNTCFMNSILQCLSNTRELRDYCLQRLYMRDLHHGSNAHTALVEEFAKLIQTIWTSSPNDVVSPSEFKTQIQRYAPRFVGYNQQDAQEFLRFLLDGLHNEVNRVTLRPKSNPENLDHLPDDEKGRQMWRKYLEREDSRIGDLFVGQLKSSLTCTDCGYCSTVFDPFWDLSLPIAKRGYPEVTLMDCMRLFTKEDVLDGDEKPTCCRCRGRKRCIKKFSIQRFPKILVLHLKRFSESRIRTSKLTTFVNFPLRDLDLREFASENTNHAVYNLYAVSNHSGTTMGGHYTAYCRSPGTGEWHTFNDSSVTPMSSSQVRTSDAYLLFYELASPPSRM
Sequence of Chromobox protein homolog 1 (Homo sapiens) (P83916 whole entry, looked up): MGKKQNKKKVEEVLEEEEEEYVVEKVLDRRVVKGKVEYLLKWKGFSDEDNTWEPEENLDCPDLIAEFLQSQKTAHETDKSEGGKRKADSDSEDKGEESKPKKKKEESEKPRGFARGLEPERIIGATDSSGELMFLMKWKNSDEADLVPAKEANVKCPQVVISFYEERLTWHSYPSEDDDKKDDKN

For the compound `O=Nc1c(-c2c(O)[nH]c3ccccc23)[nH]c2ccccc12`, the Potency is 1.58 µM (active) in [1]; 2.24 µM (active) in assay [2]; 0.398 µM (active) in assay [3]; 0.501 µM (active) in assay [4]; 1.17 µM (active) in [14]; 6.31 µM (active) and 7.52 µM (active) in [17]. Besides, the Potency in assay [18] is 3.98 µM (active). The Potency entry in assay [5], in assay [8], in assay [9], in [10], in assay [13] and in [16] was “inactive” each time. The call in [6], in [7], in [11], in assay [12], in [15] and in assay [19] was inactive. For the same compound, the call in assay [20] was inactive.
